LASV entry inh – qHTS for Inhibitors of binding or entry into cells for Lassa Virus; Lassa virus pseudotyped entry inhibition, cell-based qHTS; Potency, µM (series often up to 49.2 µM), inactives show top-dose activity change, negative = inhibition, usual class: inhibitors; 4.1% of 18,000 active; AID 720533, 2013
Marburg entry – qHTS for Inhibitors of binding or entry into cells for Marburg Virus; Marburg virus pseudotype entry/binding inhibition, cell-based; Potency, µM (titrated, usually from 49.2 µM), for the others: at the top dose activity change, negative = inhibition, hits mostly inhibitors; 6.5% of 18,000 active; AID 720532, 2013
* marks the source's active call; other numbers are inactive results; ? = inconclusive; . = no result shown; ! = a repeat was not active; [ ] = another dose, or the depositor's remark. Sampled rows, rich in hits. Any-hit rate of the full collection: about 8.6%. Calls follow the shape of the full dose curve; tested in HEK293 cells. % is scaled to controls: 0 for no effect and ±100 for the full control effect; potency is read from the fitted curve at half-maximal effect.

SMILES | LASV entry inh | Marburg entry
CCN(CC)CCNC(=O)c1cnn(-c2ncc3c(n2)-c2ccc(OC)cc2CC3)c1C | ? | 13µM*
CC(=O)OC[C@H]1O[C@H](C#Cc2ccc(C)cc2C)C=C[C@H]1OC(C)=O | ? | -2%[8.59 µM]
COC(=O)C1=C(C(=O)OC)[C@@H]2Nc3ccccc3[C@@]23C[C@@H](C(=O)OC)N(C(=O)NCCBr)C3=N1 | -11%[8.59 µM] | 78%[8.59 µM]
COC(=O)C(C(=O)OC)[C@H]1c2ccccc2[C@@H]2C(=C[C@@H](C)[C@H]3C(=O)N(c4ccccc4)C(=O)[C@H]32)N1C(=O)OC | -10%[8.59 µM] | 25%[8.59 µM]
CN(C)CC/C=C1/c2ccccc2COc2ccc(CC(=O)O)cc21 | -13% | 22%
COC(=O)[C@@]1(C)CCC[C@@]2(C)c3ccc(O)c(C(C)C)c3CCC21 (stereo partly specified) | 11µM* | 13µM*
CCN1CCC(CC(=O)Nc2n[nH]c3nnc(-c4cccc(F)c4F)cc23)CC1 | . | -18%
CC(C)CON=C1C[C@@H](O)[C@@H](O)[C@@H]2[C@H]3C(=O)N(Cc4ccc5c(c4)OCO5)C(=O)[C@@H]3CC[C@@H]12 | 8%[8.59 µM] | -30%[8.59 µM]
C[C@@H]1CC[C@H]2C(=O)O[C@@H](Cc3ccccc3)CN2[C@@H]1c1ccc(Br)cc1 | 12%[8.59 µM] | 7%[8.59 µM]
CNCCC=C1c2ccccc2C=Cc2ccccc21 | ? | 5µM*
OCCc1ccccc1 | -5% | 5%
CN1CCN(C2Cc3ccccc3Sc3ccc(S)cc32)CC1 (stereo unspecified) | ? | 13µM*
COc1ccc(O[C@H]2C=C[C@@H](c3ccccc3)O[C@H]2COC(=O)CCC(C)=NOC[C@@H](O)COCc2ccco2)cc1 | . | 10%[8.59 µM]
CCCNCC(O)COc1ccccc1C(=O)CCc1ccccc1 (stereo unspecified) | ? | 7.1µM*
CN1C[C@H](C(=O)N[C@@]2(C)O[C@@]3(O)C4CCCN4C(=O)C(Cc4ccccc4)N3C2=O)C[C@H]2c3cccc4[nH]cc(c34)C[C@H]21 (stereo partly specified) | -10% | -22%
C=C[C@]1(C)C[C@@H](OC(=O)CSCCN(CC)CC)[C@]2(C)[C@H](C)CC[C@]3(CCC(=O)[C@H]32)[C@@H](C)[C@@H]1O | -11% | ?
C[C@H]1CC[C@@H]2[C@@H](C)[C@H]3[C@H](C[C@H]4[C@@H]5CC=C6C[C@@H](O[C@]7(O[C@H]8O[C@@H](C)[C@@H](O)[C@@H](O)[C@@H]8O)C[C@@H](O[C@@H]8O[C@H](CO)[C@@H](O)[C@H](O)[C@@H]8O)[C@@H](O)[C@H](CO)O7)CC[C@]6(C)[C@H]5CC[C@@]34C)N2C1 | 14%[17.8 µM] | 4%[17.8 µM]
CCC(=O)c1ccc(O)cc1 | -4% | 17%
CC(CN1CCc2nnc(CNC(=O)c3cccc(F)c3)n2CC1)c1ccccc1 (stereo unspecified) | 0% | -9%
O=C(/C=C/c1ccc(O)cc1)c1ccc(O)cc1O | 9% | 22%
C[C@H](Cc1ccccc1)Nc1ncnc2c1ncn2[C@@H]1O[C@H](CO)[C@@H](O)[C@H]1O | 13% | 35%
CSC[C@H]1CN(c2ccccc2)C(=O)[C@H]1CC(=O)Nc1ccccc1 | 17% | 27%
C[C@@H]([C@H](O)c1ccccc1)N(C)C | 4% | 33%
COC(=O)C1=C(C(=O)OC)[C@@H]2N(C)c3ccccc3[C@@]23C[C@@H](C(=O)OC)N(C(=O)Nc2cccc(C#N)c2)C3=N1 | 0%[8.59 µM] | 27%[8.59 µM]
CC(=O)OC1(c2ccccc2)CCN(CCc2ccccc2)CC1 | -24%[107 µM] | ?
SMILES | LASV entry inh | Marburg entry
Cc1ccc(C)c(S(=O)(=O)NCc2nc(N3CCCC3)c3cc(Cl)ccc3n2)c1 | -14% | ?
CCOC(=O)CN1C(=O)[C@]2(OC[C@@H]3Cc4ccccc4[C@H]3C=C2C)c2ccccc21 | 1%[8.59 µM] | -22%[8.59 µM]
COc1cc([C@@H](NC(=O)C(F)(F)F)C2CCCCC=C2c2ccccc2)cc(OC)c1OC (stereo partly specified) | ? | 10%[8.59 µM]
CC(C(=O)OC1CC2CCC(C1)N2C)c1ccc(Br)cc1 (stereo unspecified) | -11% | 28µM*
O=C(OCc1cn([C@@H]2C[C@H](c3ccc(Cl)cc3)N(Cc3cccs3)C[C@@H]2O)nn1)c1ccccc1 | . | -25%
c1ccc2c(c1)Sc1ccccc1N2CCN1CCCC1 | -28% | ?
Oc1ccc(Nc2nc(-c3ccc(Cl)cc3)cs2)cc1 | 13µM* | ?
CCCNC(=O)OC[C@H]1O[C@H](CCON=CC[C@@H]2C=C[C@H](OC(C)=O)[C@@H](COC(C)=O)O2)C=C[C@H]1Oc1ccc(OC)cc1 | . | 6%[8.59 µM]
Oc1ccc2c3c1O[C@H]1c4oc5ccccc5c4C[C@@]4(O)C(C2)N(CC2CC2)CC[C@]314 | ? | 14µM*
COC(=O)CC=C[C@@H](C)[C@H](OC)c1cc(OC)ccc1Br | -2%[8.59 µM] | 3%[8.59 µM]
Oc1ccc([C@H]2CNCc3c2ccc(O)c3O)cc1O | -21% | 6.3µM*
C[C@@H]1[C@@H](c2ccccc2)Oc2c(Cl)cccc2S(=O)(=O)N1C | 3% | 18%
CC1O[C@@H](O[C@@H]2C(O)C[C@H](O[C@@H]3C(O)C[C@@H](OC4CC[C@@]5(C)C6CC(O)[C@@]7(C)C(C8=CC(=O)OC8)CC[C@@]7(O)C6CC[C@@H]5C4)OC3C)OC2C)CC(O)[C@H]1O (stereo partly specified) | 1µM* | 0.56µM*
CN(C)C1CCN(CCCOc2ccc(-c3ccc(C#N)cc3)cc2)C1 (stereo unspecified) | ? | 11µM*
Oc1ccc([C@@H]2CNCCc3c2cc(O)c(O)c3Cl)cc1 | -14% | 11%
COc1cc2c(Nc3ccc(NC(=O)c4ccccc4)cc3)ncnc2cc1OCCCN1CCOCC1 | 10% | ?
CN1CCN2c3ccccc3Cc3ccccc3C2C1 (stereo unspecified) | ? | 35µM*
CS(=O)(=O)CCNCc1coc(-c2ccc3ncnc(Nc4ccc(OCc5ccccc5)cc4)c3c2)c1 | -69% | ?
CN1CCN(CCC=C2c3ccccc3Sc3ccc(S(=O)(=O)N(C)C)cc32)CC1 | 20µM* | 10µM*
CCCCCC(=O)N1C[C@H](n2cc(COC(=O)c3ccccc3)nn2)[C@@H](O)C[C@H]1c1ccccc1 | -16% | ?
COC(=O)/C=C/C(=O)N[C@@H]1CC[C@@]2(O)[C@H]3Cc4ccc(O)c5c4[C@@]2(CCN3CC2CC2)[C@H]1O5 | 28µM* | 10µM*
CNC[C@H](O)c1ccc(O)c(O)c1 | ? | 7.9µM*!
CC1=CC[C@@H](C)O[C@@]2(C1)C(=O)Nc1cccc(Br)c12 | 60%[8.59 µM] | -15%[8.59 µM]
C[C@]12CC[C@@H]3c4ccc(O)cc4CC[C@H]3[C@@H]1CC[C@@H]2OC(=O)CCC1CCCC1 | 28µM*! | 20%
CCN1C(=NCC(C)C)N[C@@H](CCc2ccccc2)[C@H](C(=O)OC)[C@H]1C | -1%[8.59 µM] | ?
SMILES | LASV entry inh | Marburg entry
COC1C[C@@H](O[C@@H]2C(C)C(=O)OC(C)C(C)[C@H](OC(C)=O)C(C)C(=O)[C@@]3(CO3)CC(C)C(OC3OC(C)CC(N(C)C)[C@H]3OC(C)=O)C2C)OC(C)[C@@H]1OC(C)=O (stereo partly specified) | 4% | -1%
O=C1Cc2c([nH]c3ccc(Br)cc23)-c2ccccc2N1 | -4% | 5%
C[C@H]1CN(c2ccccc2)C(=O)[C@H]1CC(=O)Nc1ccccc1 | 13% | 24%
O=C(O)C1=CCCN(CCOC(c2ccc(C(F)(F)F)cc2)c2ccc(C(F)(F)F)cc2)C1 | -5% | 4%
O=S1(=O)CCSCCN1Cc1cc(F)ccc1Br | 55% | 23%
CC(=O)O[C@@H]1C[C@@]2(C)C(c3ccoc3)C[C@H]3O[C@]32[C@]2(C)C(=O)C(O)=C3C(C)(C)C(=O)C=C[C@]3(C)C12 (stereo partly specified) | 8.9µM* | 8.9µM*
COc1ccc(-c2ccccc2[C@H]2[C@@H]3C=CC[C@@H](C)[C@@H]3C(=O)N2Cc2ccccc2)cc1 | ? | 14µM*
COc1cc2c(cc1Nc1nc(Nc3ccsc3C(N)=O)c3cc[nH]c3n1)N(C(=O)CN(C)C)CCC2 | . | 1.6µM*
CN(c1ccc(NC(=O)NCCN2CCOCC2)cc1)c1ccnc(Nc2ccc(CS(C)(=O)=O)cc2)n1 | 72% | -13%
O=C(N/N=C\c1ccccc1O)c1ccccc1O | 7.9µM* | 7.1µM*
CS(=O)(=O)CCN(CC#N)Cc1ccc(-c2ccc3ncnc(Nc4ccc(OCc5cccc(F)c5)c(Cl)c4)c3c2)o1 | 21% | -10%
COc1cc(NCc2ccc3nc(N)nc(N)c3c2C)cc(OC)c1OC | ? | 4.5µM*
